# Assay outcomes: PubChem BioAssay, several laboratories
# HSF1 inhib: HSF1 inhibition; NIH3T3-HGL HSE-luciferase, MG132-induced, luminescence 8 h; active compounds read low; AID 2098; actives 0.77% (n = 300,000); activity change, negative = inhibition, % at 7.5 µM (by protocol);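 active means more than half of replicate wells show activity change below -50%, luminescence cut by over half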;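 further: luciferase reports HSF-1 transcriptional activity via heat shock element; 0% = median of DMSO wells and -100% = zero luminescence signal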
# Platelet DG rel: platelet dense granule release activity | human platelet-rich plasma, SFLLRN dense granule ATP release, luminescence | inhibition, %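 (compounds screened at 7.5 µM in platelet-rich plasma)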 | actives 0.22% (n = 300,000);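 active means mean replicate score, as percent of positive control, at or above 50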
# HSF-1 act: increases HSF-1 driven luciferase reporter signal; NIH3T3-HGL HSF-1 luciferase reporter, MG132, 8 h; 100% = twice DMSO control signal; activation, % at 9 µM; actives 1.7% (n = 300,000);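 active means mean replicate activation of at least 50% with a set share of replicates each reaching 50%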;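 further: 0% = median of the neutral control wells and 100% = twice that signal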
# dFosB act: activators of mouse delta FosB homodimer; P13346; actives 0.99% (n = 340,000); AID 493131; purified delta FosB, TAMRA-CDK5 oligo fluorescence polarization; percent of positive-control signal above neutral wells; activation, % at 25 µM;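 active means mean activation above about 17%, with every replicate also reaching it, limit read from the data, passing the limit was not always enough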
# Target sequence (P13346 whole entry, looked up): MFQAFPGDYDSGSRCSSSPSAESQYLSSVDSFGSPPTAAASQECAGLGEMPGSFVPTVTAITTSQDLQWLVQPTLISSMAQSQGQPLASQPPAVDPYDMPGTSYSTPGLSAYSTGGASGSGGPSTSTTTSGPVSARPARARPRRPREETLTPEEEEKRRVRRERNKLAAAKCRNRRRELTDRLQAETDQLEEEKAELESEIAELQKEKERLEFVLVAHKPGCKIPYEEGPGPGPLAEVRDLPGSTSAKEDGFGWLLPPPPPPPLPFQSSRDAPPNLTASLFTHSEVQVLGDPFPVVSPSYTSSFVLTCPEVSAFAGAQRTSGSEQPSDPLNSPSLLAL
# HSP90 inh: inhibitors of HSP90 luciferase refolding in rabbit reticulocyte lysate; AID 1789; inhibition, % at 5.6 µM; luciferase refolding luminescence, 3 h; actives 0.91% (n = 290,000);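 active means inhibition above the screen-wide mean plus 3 SD, computed separately per campaign, cut at about 16% in these data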;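 further: 0% = DMSO wells and 100% = 60 µM geldanamycin wells; inhibitors lower the luminescence because luciferase stays unfolded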
# MPTP block: permeability transition pore inhibition; isolated mouse mitochondria, Ca2+ swelling absorbance, 30 min; inhibition, % at 10 µM; actives 1.4% (n = 360,000);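 active means inhibition of 50% or more, scaled per plate between neutral and stimulator controls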;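 further: 0% = DMSO wells given calcium and 100% = 1 mM EGTA wells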
# Starred values were filed as active, the others as inactive; ? = inconclusive; . = not tested or not shown. Shown are actives, neighbours in structure and some others; about 4.9% of the full set was active somewhere.
SMILES,HSF1 inhib,Platelet DG rel,HSF-1 act,dFosB act,HSP90 inh,MPTP block
Cc1nc2cc(NC(=O)c3ccc(Br)s3)ccc2s1,34,12,56*,-24,0,0
Cc1nc(NC(C)C)c2cnn(CCc3ccccc3)c2n1,44,-13,54*,0,0,0
COc1c(N2CCN(C(=S)NC3CC4CCC3C4)C(C)C2)c(F)cc2c(=O)c(C(=O)O)cn(C3CC3)c12 (stereo not given),-55*,1,-68,-8,-1,4
COCCCNC(=S)Nc1ccc2nc(N3CCOCC3)cc(C)c2c1,-12,-4,-20,1,2,-1
c1cc2c(cc1C1CCCN1)OCCCO2 (stereo not given),-71*,1,-77,-12,4,0
COCc1cc(C)nc(SCC(=O)Nc2ccccc2N2CCOCC2)c1C#N,25,-5,65*,0,2,-1
COc1ccc(C(=O)Nc2c(N)nc(SCC(=O)Nc3ccc(NC(C)=O)cc3)[nH]c2=O)cc1,-2,-30,-3,8,3,0
CC/C(=N\NS(=O)(=O)c1ccc(C)cc1)c1ccco1,-64*,-4,-72,6,-4,1
O=C(CCN1C(=O)/C(=C/c2ccccc2Cl)SC1=S)NNC(=O)c1ccccc1O,-3,0,15,37*,6,7
O=C(O)/C=C/c1cccc(NS(=O)(=O)c2ccccc2)c1,4,0,-3,-3,1,-2
Cn1c(-c2sc3cc(C(F)(F)F)cnc3c2-c2ccccn2)n[nH]c1=S,-5,-1,-4,2,-1,0
Cc1ccc2nc(C3CCCCC3)c(Cc3cccc(Cl)c3)n2c1,.,.,.,.,.,8
CC(C)[C@H](NC(=O)c1ccccc1)C(=O)OCC(=O)Nc1ncc(Cl)cc1Cl,.,.,.,-9,.,1
Cc1nc2ccc3nc(NC(=O)c4ccc5c(c4)OCCO5)sc3c2s1,-8,-3,-27,173*,6,1
O=C(O)C1=C[C@@H](c2coc3ccccc3c2=O)C[C@@H](OCCCCO)O1,-11,-2,-18,11,6,-1
CC(=O)N1CCn2c3ccc(C)cc3c3cccc1c32,36,1,65*,-5,-2,1
Nc1nc(NCCCN2CCOCC2)nc(Nc2ccc(F)cc2)c1[N+](=O)[O-],0,-5,-6,31*,-1,3
CC1CC(C)CN(C(=O)/C=C/c2ccc([N+](=O)[O-])s2)C1 (stereo not given),61,1,75*,-9,0,1
COC(=O)NCC(C)OC(=O)Nc1cccc(Cl)c1 (stereo not given),-2,2,6,1,0,-1
O=C(CCN1C(=O)/C(=C\c2ccc(F)cc2)SC1=S)Nc1ccc(O)cc1,3,0,-1,32*,0,1
CC1CCc2sc(C(=O)NCC(C)(C)N3CCOCC3)cc2C1 (stereo not given),4,-5,24,-8,.,1
NC1=NC2CS(=O)(=O)CC2S1 (stereo not given),-9,9,-6,1,1,-4
CCN(CC(=O)Nc1ccc(OC)cc1)CC(=O)Nc1cccc(S(=O)(=O)N2CCOCC2)c1,.,.,.,.,.,1
CCOC(=O)C1(CC2CCCCO2)CCN(Cc2cc(F)ccc2-n2cccn2)CC1 (stereo not given),-5,-12,-7,-4,-3,1
CCOC(=O)C1CCN(C(=O)CCCn2nc(CC)n3c(cc4occc43)c2=O)CC1,-1,4,-14,-2,3,-2
SMILES,HSF1 inhib,Platelet DG rel,HSF-1 act,dFosB act,HSP90 inh,MPTP block
O=C(Cn1cc(COc2ccc(Cl)c(Cl)c2)nn1)NS(=O)(=O)c1ccccc1C(F)(F)F,.,.,.,.,.,0
Cc1nonc1C(=O)N/N=C/c1ccc(O)c(O)c1,6,67*,-9,-1,-1,1
Cc1cc2oc(=O)cc(Cn3nnc(-c4ccc(Cl)cc4)n3)c2cc1C(C)C,12,8,9,.,-1,.
Cc1ccc(N=Cc2ccc[nH]2)c(O)c1,-76*,-2,-78,-7,3,11
O=C(NCCCN1CCCCCC1)c1ccc2c(Cl)c3c(nc2c1)CCCC3,6,-1,-9,-9,1,0
CC(C)(C)c1ccc2c(c1)OC(C(=O)N/N=C\c1ccc[nH]1)CO2 (stereo not given),-73*,3,-75,-10,4,0
CC(C)[C@H](Nc1nc(-c2ccccc2)nc2c1oc1ccccc12)C(=O)O,-55*,-34,-65,-3,-2,-1
COc1ccccc1-c1cc(C(F)(F)F)nc(S(=O)(=O)CCCC(=O)Nc2cccnc2Cl)n1,.,.,.,-8,3,-1
O=C(Nc1cccnc1)c1cc(-c2ccc(Cl)c(Cl)c2)on1,11,55*,?,76*,-3,1
